Results filed as inconclusive are left out. Active and inactive are the calls of the source. The call rests on the fitted dose curve; in most records, active means well fitted cell-killing curve with a large enough effect; inconclusive means small, poorly fitted or top-dose-only effect, or effect the other way; inactive means no such curve, though single readings can be large or run the other way.
Key:
[1] = Quantitative High-Throughput drug screen in 47 multiple myeloma cell lines against the NCATS MIPE library collection: MM1R_ATCC cell viability assay (AID 1918981); further: nearly all actives have a fitted effect of over 35% in size
Procedure, shortened: (§1)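 ATP-based luminescence (CellTiter-Glo, 5 min RT incubation) quantified surviving cells following two days' treatment with MIPE 4.0 agents at 37 °C, 5% CO2.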

[2] = Quantitative High-Throughput drug screen in 47 multiple myeloma cell lines against the NCATS MIPE library collection: LP1_DSMZ cell viability assay (AID 1918982); further: nearly all actives have a fitted effect of over 35% in size
Procedure, shortened: as §1

[3] = Quantitative High-Throughput drug screen in 47 multiple myeloma cell lines against the NCATS MIPE library collection: OCIMY7_PLB cell viability assay (AID 1918987); details: OCI-MY7 myeloma viability, CellTiter-Glo ATP, 48 h; viability (% of DMSO): at 45.8 µM (top of the series); further: nearly all actives have a fitted effect of over 65% in size
Procedure, shortened: as §1

[4] = Quantitative High-Throughput drug screen in 47 multiple myeloma cell lines against the NCATS MIPE library collection: OPM1_PLB cell viability assay (AID 1918989); further: nearly all actives have a fitted effect of over 40% in size
Procedure, shortened: as §1

[5] = Quantitative High-Throughput drug screen in 47 multiple myeloma cell lines against the NCATS MIPE library collection: SKMM1_PLB cell viability assay (AID 1919863); details: SKMM1 myeloma viability, CellTiter-Glo ATP, 48 h; viability: hits give low values; further: nearly all actives have a fitted effect of over 35% in size
Procedure, shortened: as §1

[6] = Quantitative High-Throughput drug screen in 47 multiple myeloma cell lines against the NCATS MIPE library collection: XG6_PLB cell viability assay (AID 1919865); further: nearly all actives have a fitted effect of over 40% in size
Procedure, shortened: as §1

[7] = Quantitative High-Throughput drug screen in 47 multiple myeloma cell lines against the NCATS MIPE library collection: XG1_PLB cell viability assay (AID 1919866); further: nearly all actives have a fitted effect of over 35% in size
Procedure, shortened: as §1

[8] = Quantitative High-Throughput drug screen in 47 multiple myeloma cell lines against the NCATS MIPE library collection: PE2_PLB cell viability assay (AID 1919869); further: nearly all actives have a fitted effect of over 35% in size
Procedure, shortened: as §1

[9] = Quantitative High-Throughput drug screen in 47 multiple myeloma cell lines against the NCATS MIPE library collection: PCM6_Riken cell viability assay (AID 1919870); further: nearly all actives have a fitted effect of over 30% in size
Procedure, shortened: as §1

[10] = Quantitative High-Throughput drug screen in 47 multiple myeloma cell lines against the NCATS MIPE library collection: RPMI8226_ATCC cell viability assay (AID 1919871); further: nearly all actives have a fitted effect of over 30% in size
Procedure, shortened: as §1

[11] = Quantitative High-Throughput drug screen in 47 multiple myeloma cell lines against the NCATS MIPE library collection: OCIMY5_PLB cell viability assay (AID 1918988); further: nearly all actives have a fitted effect of over 65% in size
Procedure, shortened: as §1

[12] = Quantitative High-Throughput drug screen in 47 multiple myeloma cell lines against the NCATS MIPE library collection: U266_ATCC cell viability assay (AID 1919864); further: nearly all actives have a fitted effect of over 35% in size
Procedure, shortened: as §1

[13] = Quantitative High-Throughput drug screen in 47 multiple myeloma cell lines against the NCATS MIPE library collection: OPM2_DSMZ cell viability assay (AID 1919872); further: nearly all actives have a fitted effect of over 30% in size
Procedure, shortened: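 We plated 500 myeloma cells per well, pinned in MIPE 4.0 compounds, and incubated for 48 hours at 37C. ATP was then quantified with CellTiter-Glo, with DMSO and media-only wells defining 100% and 0%.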

[14] = Quantitative High-Throughput drug screen in 47 multiple myeloma cell lines against the NCATS MIPE library collection: KMS11_JCRBsus cell viability assay (AID 1919873); further: nearly all actives have a fitted effect of over 50% in size
Procedure, shortened: as §1

[15] = Quantitative High-Throughput drug screen in 47 multiple myeloma cell lines against the NCATS MIPE library collection: KMS28BM_JCRB cell viability assay (AID 1919874); further: nearly all actives have a fitted effect of over 35% in size
Procedure, shortened: as §1

[16] = Quantitative High-Throughput drug screen in 47 multiple myeloma cell lines against the NCATS MIPE library collection: L363_DSMZ cell viability assay (AID 1918984); details: L363 myeloma viability, CellTiter-Glo ATP luminescence, 48 h; viability (% of control): at 45.8 µM (top of the series); further: nearly all actives have a fitted effect of over 40% in size
Procedure, shortened: as §1

[17] = Quantitative High-Throughput drug screen in 47 multiple myeloma cell lines against the NCATS MIPE library collection: VP6_DJ cell viability assay (AID 1919867); further: nearly all actives have a fitted effect of over 40% in size
Procedure, shortened: as §1

[18] = Quantitative High-Throughput drug screen in 47 multiple myeloma cell lines against the NCATS MIPE library collection: KMS34_JCRB cell viability assay (AID 1918985); further: nearly all actives have a fitted effect of over 40% in size
Procedure, shortened: as §1
Potency means the concentration at half of the fitted maximal effect.

CC(C)c1c(C(=O)Nc2ccccc2)c(-c2ccccc2)c(-c2ccc(F)cc2)n1CC[C@H](O)C[C@@H](O)CC(=O)O
active: Potency [1] 10.5 µM | Potency [2] 20.9 µM | Potency [3] 4.69 µM | Potency [4] 6.62 µM | Potency [5] 18.7 µM | Potency [6] 18.7 µM | Potency [7] 13.2 µM | Potency [8] 11.8 µM | Potency [9] 16.6 µM | Potency [10] 10.5 µM

O=c1[nH]c(=O)n([C@H]2C[C@@H](O)[C@@H](CO)O2)cc1C(F)(F)F
active: Potency [1] 7.43 µM | Potency [3] 7.43 µM | Potency [11] 14.8 µM | Potency [5] 5.9 µM | Potency [6] 1.87 µM | Potency [8] 10.5 µM | Potency [10] 3.72 µM | Potency [14] 6.62 µM | Potency [15] 9.35 µM
inactive: Potency [2] | Potency [4] | Potency [12] | Potency [13]

Nc1[nH]nc2nnc(-c3c(-c4ccccc4)nn4ccccc34)cc12
inactive: Potency [2] | Potency [10] | Potency [13]
active: Potency [1] 23.5 µM | Potency [16] 2.64 µM | Potency [3] 0.209 µM | Potency [11] 20.9 µM | Potency [4] 5.26 µM | Potency [12] 5.26 µM | Potency [6] 3.72 µM | Potency [17] 1.66 µM | Potency [8] 9.35 µM | Potency [9] 7.43 µM | Potency [14] 0.235 µM | Potency [15] 0.166 µM

CNc1nc(-c2ccc3c(N)n[nH]c3c2)cc(N2C[C@@H](C(=O)NC3CCCCC3)CC[C@@H]2C)n1
active: Potency [1] 18.7 µM | Potency [2] 2.64 µM | Potency [18] 20.9 µM | Potency [3] 0.0662 µM | Potency [4] 23.5 µM | Potency [12] 16.6 µM | Potency [6] 20.9 µM | Potency [7] 20.9 µM | Potency [17] 5.9 µM | Potency [8] 6.62 µM | Potency [13] 23.5 µM | Potency [14] 5.26 µM | Potency [15] 23.5 µM

COc1ccc2c(c1)c(C1=C(c3c[nH]c4ccccc34)C(=O)NC1=O)cn2CCCN(C)C
inactive: Potency [2]
active: Potency [1] 23.5 µM | Potency [16] 13.2 µM | Potency [18] 14.8 µM | Potency [11] 37.2 µM | Potency [4] 23.5 µM | Potency [12] 26.4 µM | Potency [17] 20.9 µM | Potency [14] 23.5 µM

CC(C)N(CCCNC(=O)Nc1ccc(C(C)(C)C)cc1)C[C@H]1O[C@@H](n2cc(Br)c3c(N)ncnc32)[C@H](O)[C@H]1O
active: Potency [1] 20.9 µM | Potency [2] 23.5 µM | Potency [18] 20.9 µM | Potency [4] 23.5 µM | Potency [12] 20.9 µM | Potency [6] 20.9 µM | Potency [7] 23.5 µM | Potency [13] 23.5 µM | Potency [14] 18.7 µM
inactive: Potency [16]

CCn1c(-c2nonc2N)nc2cncc(CNC3CCNCC3)c21
inactive: Potency [2] | Potency [12]
active: Potency [1] 16.6 µM | Potency [11] 18.7 µM | Potency [8] 5.9 µM | Potency [9] 4.18 µM | Potency [15] 20.9 µM

CC(C)c1onc(-c2c(Cl)cccc2Cl)c1COc1ccc(C=Cc2cccc(C(=O)O)c2)c(Cl)c1
inactive: Potency [2] | Potency [18] | Potency [4] | viability [5] 113% | Potency [7] | Potency [8] | Potency [10] | Potency [13] | Potency [14] | Potency [15]
active: Potency [1] 0.148 µM

O=C(c1ccc(C(=O)N2CCC(N3CCCC3)CC2)c(Nc2ccccc2)c1)N1CCC(N2CCCC2)CC1
active: Potency [5] 6.62 µM
inactive: Potency [1] | Potency [2] | Potency [16] | Potency [4] | Potency [12] | Potency [6] | Potency [7] | Potency [8] | Potency [10] | Potency [14]

CNC1[C@H](O)C(O[C@@H]2C(O)C(O[C@H]3O[C@H]([C@@H](C)NC)CC[C@H]3N)[C@@H](N)C[C@H]2N)OC[C@]1(C)O (stereo not given in full)
inactive: Potency [1] | Potency [2] | Potency [18] | Potency [3] | Potency [11] | viability [5] 103% | Potency [12] | Potency [6] | Potency [9] | Potency [10] | Potency [13] | Potency [15]
active: Potency [7] 18.7 µM

CN[C@@H](C)[C@H]1[C@H](O)C[C@@]2(C)[C@@H]3CC[C@H]4C(C)(C)[C@@H](NC)CC[C@@]45C[C@@]35CC[C@]12C
inactive: Potency [1] | Potency [2] | Potency [16] | Potency [18] | Potency [4] | Potency [12] | Potency [8] | Potency [10] | Potency [13]
active: Potency [6] 23.5 µM

Cc1cc(OCCCS(C)(=O)=O)cc(C)c1-c1cccc(COc2ccc3c(c2)OC[C@H]3CC(=O)O)c1
active: Potency [1] 6.62 µM | Potency [2] 16.6 µM | Potency [3] 18.7 µM | Potency [4] 18.7 µM | Potency [5] 14.8 µM | Potency [6] 23.5 µM | Potency [7] 16.6 µM | Potency [17] 2.35 µM | Potency [10] 18.7 µM | Potency [14] 18.7 µM | Potency [15] 20.9 µM
inactive: Potency [18] | Potency [12]

COc1cc(F)c(C(C)C)cc1-c1ccc(C(F)(F)F)cc1CN1C(=O)O[C@H](c2cc(C(F)(F)F)cc(C(F)(F)F)c2)[C@@H]1C
active: Potency [1] 0.296 µM | Potency [2] 0.662 µM | Potency [6] 20.9 µM | Potency [7] 26.4 µM | Potency [9] 23.5 µM | Potency [10] 1.66 µM
inactive: Potency [4] | Potency [13] | Potency [14] | Potency [15]

Cc1nc(C(=O)NCC(=O)O)c(O)c2ccc(Oc3ccccc3)cc12
inactive: Potency [1] | Potency [2] | Potency [16] | Potency [3] | Potency [11] | Potency [4] | Potency [8] | Potency [10] | Potency [13] | Potency [15]

— PubChem BioAssay (NCATS)
